This is an account of results in the supplement of paper PMC10849652.

Of roughly 7,900 targets only a part is listed; those with a hit were picked by preference. About 0.6% of all pairs of compound and target were hits.

Sequence of UniProt P52655 (P52655 whole entry, looked up): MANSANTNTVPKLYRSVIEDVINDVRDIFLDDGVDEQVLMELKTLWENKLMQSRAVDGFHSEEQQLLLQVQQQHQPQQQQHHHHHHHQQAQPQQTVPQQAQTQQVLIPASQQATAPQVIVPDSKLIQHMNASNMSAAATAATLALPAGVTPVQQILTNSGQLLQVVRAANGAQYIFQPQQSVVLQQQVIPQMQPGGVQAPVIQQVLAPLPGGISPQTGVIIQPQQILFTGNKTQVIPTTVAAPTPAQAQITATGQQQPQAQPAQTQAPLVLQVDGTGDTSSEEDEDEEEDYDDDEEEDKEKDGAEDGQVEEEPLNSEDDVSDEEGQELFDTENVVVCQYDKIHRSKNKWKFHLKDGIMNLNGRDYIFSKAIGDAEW
Sequence of UniProt O43824 (O43824 whole entry, looked up): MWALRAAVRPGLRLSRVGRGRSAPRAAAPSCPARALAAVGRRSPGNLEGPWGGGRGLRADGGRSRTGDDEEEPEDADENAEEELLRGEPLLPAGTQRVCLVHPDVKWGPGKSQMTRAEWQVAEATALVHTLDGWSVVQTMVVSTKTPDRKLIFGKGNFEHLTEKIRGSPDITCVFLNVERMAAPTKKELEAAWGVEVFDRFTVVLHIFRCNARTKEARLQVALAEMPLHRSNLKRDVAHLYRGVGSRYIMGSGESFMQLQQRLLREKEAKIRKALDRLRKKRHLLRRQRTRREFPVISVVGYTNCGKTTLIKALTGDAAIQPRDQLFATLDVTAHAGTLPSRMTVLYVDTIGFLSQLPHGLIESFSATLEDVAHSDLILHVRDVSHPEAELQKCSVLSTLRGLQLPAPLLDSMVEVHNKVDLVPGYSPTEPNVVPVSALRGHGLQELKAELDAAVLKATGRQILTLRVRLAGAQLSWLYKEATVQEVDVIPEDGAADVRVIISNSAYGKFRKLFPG
Sequence of UniProt Q1KMD3 (Q1KMD3 whole entry, looked up): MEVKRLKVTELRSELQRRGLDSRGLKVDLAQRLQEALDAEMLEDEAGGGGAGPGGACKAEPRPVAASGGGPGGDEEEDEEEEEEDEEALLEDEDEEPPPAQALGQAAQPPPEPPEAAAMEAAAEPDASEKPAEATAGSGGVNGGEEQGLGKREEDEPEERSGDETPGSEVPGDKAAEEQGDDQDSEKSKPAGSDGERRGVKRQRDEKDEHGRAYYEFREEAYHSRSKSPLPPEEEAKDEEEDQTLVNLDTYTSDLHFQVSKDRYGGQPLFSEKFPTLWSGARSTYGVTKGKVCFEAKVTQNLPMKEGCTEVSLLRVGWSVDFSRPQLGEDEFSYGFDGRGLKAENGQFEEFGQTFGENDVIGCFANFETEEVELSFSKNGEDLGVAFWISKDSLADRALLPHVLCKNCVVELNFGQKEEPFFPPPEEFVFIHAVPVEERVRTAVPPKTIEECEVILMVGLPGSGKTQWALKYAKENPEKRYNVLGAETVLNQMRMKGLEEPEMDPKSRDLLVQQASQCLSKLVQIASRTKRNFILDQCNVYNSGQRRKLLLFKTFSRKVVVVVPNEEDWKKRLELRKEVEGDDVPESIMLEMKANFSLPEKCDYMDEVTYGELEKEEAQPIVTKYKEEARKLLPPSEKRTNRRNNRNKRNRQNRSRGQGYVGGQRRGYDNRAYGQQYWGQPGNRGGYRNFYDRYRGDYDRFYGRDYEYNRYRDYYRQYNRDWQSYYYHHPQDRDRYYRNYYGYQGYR
Sequence of UniProt P85037 (P85037 whole entry, looked up): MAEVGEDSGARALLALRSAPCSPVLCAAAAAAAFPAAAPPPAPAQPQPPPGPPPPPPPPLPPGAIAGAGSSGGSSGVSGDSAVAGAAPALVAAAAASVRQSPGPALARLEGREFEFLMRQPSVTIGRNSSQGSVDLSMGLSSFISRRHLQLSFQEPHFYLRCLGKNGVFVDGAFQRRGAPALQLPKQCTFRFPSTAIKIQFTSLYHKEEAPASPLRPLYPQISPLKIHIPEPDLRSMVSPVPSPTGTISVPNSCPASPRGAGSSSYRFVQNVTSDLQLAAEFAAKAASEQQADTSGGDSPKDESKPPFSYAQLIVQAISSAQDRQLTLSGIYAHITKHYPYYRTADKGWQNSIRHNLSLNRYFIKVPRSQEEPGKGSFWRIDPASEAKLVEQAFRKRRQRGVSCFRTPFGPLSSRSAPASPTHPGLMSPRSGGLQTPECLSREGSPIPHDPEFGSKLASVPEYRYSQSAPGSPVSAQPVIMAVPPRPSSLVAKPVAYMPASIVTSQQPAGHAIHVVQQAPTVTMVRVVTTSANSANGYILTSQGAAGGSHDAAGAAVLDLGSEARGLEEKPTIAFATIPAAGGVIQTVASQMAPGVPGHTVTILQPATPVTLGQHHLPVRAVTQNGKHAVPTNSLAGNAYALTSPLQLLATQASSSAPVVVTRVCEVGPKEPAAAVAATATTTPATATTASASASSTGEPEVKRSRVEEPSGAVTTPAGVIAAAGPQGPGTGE
Sequence of UniProt P09211 (P09211 whole entry, looked up): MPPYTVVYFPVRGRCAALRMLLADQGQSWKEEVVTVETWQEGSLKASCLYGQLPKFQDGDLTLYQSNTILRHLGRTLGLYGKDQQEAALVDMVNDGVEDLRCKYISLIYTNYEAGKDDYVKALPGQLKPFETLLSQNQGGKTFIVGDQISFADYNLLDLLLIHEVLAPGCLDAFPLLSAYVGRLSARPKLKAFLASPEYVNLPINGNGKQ
Sequence of UniProt Q9UKN8 (Q9UKN8 whole entry, looked up): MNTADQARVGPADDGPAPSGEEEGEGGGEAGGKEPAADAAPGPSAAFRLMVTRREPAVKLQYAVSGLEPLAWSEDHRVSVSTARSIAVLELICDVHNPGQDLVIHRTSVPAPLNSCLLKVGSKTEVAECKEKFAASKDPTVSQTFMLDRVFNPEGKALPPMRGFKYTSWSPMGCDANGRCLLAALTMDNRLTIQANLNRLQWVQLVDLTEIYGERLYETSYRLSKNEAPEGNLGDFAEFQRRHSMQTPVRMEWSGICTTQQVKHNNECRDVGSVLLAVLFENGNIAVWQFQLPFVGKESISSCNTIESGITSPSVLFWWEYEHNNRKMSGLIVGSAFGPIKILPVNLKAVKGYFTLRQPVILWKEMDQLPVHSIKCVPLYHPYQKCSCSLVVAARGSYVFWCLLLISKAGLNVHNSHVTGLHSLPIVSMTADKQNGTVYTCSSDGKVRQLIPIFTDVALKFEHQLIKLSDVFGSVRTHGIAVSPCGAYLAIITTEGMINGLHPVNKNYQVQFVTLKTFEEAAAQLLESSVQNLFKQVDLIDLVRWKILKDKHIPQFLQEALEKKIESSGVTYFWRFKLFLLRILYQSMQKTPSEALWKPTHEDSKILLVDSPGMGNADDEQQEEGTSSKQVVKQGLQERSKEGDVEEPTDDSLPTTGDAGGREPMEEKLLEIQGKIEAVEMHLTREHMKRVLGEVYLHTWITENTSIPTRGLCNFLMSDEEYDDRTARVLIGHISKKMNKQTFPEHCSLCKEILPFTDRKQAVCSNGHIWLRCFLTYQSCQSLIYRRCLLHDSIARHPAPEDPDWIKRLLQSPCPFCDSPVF
Sequence of UniProt P00367 (P00367 whole entry, looked up): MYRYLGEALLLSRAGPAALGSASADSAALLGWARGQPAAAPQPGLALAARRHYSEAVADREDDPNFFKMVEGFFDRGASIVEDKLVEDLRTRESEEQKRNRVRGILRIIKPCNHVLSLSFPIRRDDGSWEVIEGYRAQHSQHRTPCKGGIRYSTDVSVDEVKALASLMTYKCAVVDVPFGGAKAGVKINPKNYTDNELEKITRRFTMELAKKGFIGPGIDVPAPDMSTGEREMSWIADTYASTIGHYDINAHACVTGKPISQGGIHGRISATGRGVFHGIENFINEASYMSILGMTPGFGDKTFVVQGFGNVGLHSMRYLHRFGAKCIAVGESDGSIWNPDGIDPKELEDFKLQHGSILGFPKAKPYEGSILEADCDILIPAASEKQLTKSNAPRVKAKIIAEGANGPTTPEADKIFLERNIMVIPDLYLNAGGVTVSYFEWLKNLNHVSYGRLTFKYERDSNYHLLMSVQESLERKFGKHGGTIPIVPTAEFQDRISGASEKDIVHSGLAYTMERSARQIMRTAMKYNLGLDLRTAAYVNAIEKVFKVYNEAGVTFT
Sequence of UniProt P36915 (P36915 whole entry, looked up): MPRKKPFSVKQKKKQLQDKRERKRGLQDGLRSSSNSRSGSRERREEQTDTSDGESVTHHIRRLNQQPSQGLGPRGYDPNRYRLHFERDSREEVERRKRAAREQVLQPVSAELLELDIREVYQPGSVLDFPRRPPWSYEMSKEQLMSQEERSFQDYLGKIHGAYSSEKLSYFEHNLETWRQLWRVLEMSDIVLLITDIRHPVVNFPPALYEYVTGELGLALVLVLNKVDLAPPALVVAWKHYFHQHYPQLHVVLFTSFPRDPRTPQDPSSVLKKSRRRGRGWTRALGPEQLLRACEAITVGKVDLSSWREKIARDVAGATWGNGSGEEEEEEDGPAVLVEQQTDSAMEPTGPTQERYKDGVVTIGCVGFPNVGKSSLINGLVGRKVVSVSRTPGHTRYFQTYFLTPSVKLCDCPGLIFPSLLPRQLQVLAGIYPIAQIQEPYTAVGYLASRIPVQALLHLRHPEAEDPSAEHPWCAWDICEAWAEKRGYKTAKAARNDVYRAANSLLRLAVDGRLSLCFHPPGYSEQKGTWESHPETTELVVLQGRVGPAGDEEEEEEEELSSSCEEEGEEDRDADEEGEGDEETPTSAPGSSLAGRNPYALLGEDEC
Sequence of UniProt Q01628 (Q01628 whole entry, looked up): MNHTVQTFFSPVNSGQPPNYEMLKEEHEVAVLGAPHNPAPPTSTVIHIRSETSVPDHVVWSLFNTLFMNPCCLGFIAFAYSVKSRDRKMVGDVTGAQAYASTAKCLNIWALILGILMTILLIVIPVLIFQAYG
Sequence of UniProt Q13907 (Q13907 whole entry, looked up): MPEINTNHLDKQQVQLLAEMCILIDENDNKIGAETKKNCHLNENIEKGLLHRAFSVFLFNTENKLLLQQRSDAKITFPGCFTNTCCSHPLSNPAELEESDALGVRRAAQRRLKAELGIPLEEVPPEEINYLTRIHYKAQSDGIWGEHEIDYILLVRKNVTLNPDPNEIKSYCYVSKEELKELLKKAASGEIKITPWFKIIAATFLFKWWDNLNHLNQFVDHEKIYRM

Compound in the first test: Cc1sc2c(c1C)C(c1ccc(Cl)cc1)=N[C@@H](CC(=O)OC(C)(C)C)c1nnc(C)n1-2
Description: log2 fold change, soluble protein after heating vs DMSO (PISA); higher = thermal stabilisation; K562 cells, 10 uM, 30 min; active = over 0.2 and 3.5 SD of the protein, either way, in both replicates (recomputed). An outline of the steps:
(§1)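 Aliquots of K562 cells (2×10^6 cells/mL) treated with 10 μM compound for 30 min were heated for 3 min over 48°C-58°C. After pooling and extraction in PBS with 0.5% NP-40 at 4°C, soluble protein from a 21,000xg, 90 min spin was quantified by TMTpro 16plex LC-MS/MS with channel sums equalised. Thermal stability is expressed against control samples, from duplicates, as a log2 fold change.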
For the target GNS (UniProt P15586), the log2 fold change is -0.001 (inactive).
With GTF3C4 (UniProt Q9UKN8), the log2 fold change is 0.02 (inactive).
On the same count and under the same terms, the same measure for FECH isoform 2 (UniProt P22830): -0.07 (inactive).
The same measure, in the same setting: the same measure for GLUD1 (UniProt P00367): 0.071 (inactive); for GALNT4 (UniProt Q8N4A0): -0.033 (inactive); for GNL1 (UniProt P36915): -0.037 (inactive).
On to FBXO3 (UniProt Q9UK99), for which the log2 fold change is 0.055 (inactive).
On to IFRD1 (UniProt O00458), for which the log2 fold change is 0.02 (inactive).
GTPBP6 (UniProt O43824): the log2 fold change was -0.062 (inactive).
For GPX4 (UniProt P36969), the log2 fold change was -0.064 (inactive).
Regarding GSTP1 (UniProt P09211), the log2 fold change was -0.013 (inactive).

Compound in a further test: c1ccc([C@@H]2C[C@H]2NC2CCNCC2)cc1
Described as above. An outline of the steps:
as §1
In the case of HNRNPUL2 (UniProt Q1KMD3), the log2 fold change was 0.04 (inactive).
As to FOXK1 (UniProt P85037), the log2 fold change was 0.049 (inactive).
In the case of GTF2A1 (UniProt P52655), the log2 fold change is -0.006 (inactive).
On to HSD17B12 (UniProt Q53GQ0), for which the log2 fold change was -0.008 (inactive).
Turning to IDI1 isoform 2 (UniProt Q13907), the log2 fold change was -0.007 (inactive).
Take HEXA (UniProt P06865): the log2 fold change was 0.024 (inactive).
With GCC2 (UniProt Q8IWJ2), the log2 fold change is -0.059 (inactive).
As for FDXR isoform 7 (UniProt P22570), the log2 fold change was -0.01 (inactive).
Still for that read-out and setting: the same measure for IFT80 isoform 3 (UniProt Q9P2H3): -0.027 (inactive).
On the same count and under the same terms, the same measure for HIST2H2BF isoform 2 (UniProt Q5QNW6): 0.125 (inactive); for IFITM3 (UniProt Q01628): -0.014 (inactive).
